# Results published in PubChem BioAssay AID1835 (Johns Hopkins Ion Channel Center, 2009).
# About 750 (31%) of roughly 2,400 compounds were called active.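 Rule for the calls: active = median signal gain over dofetilide-blocked control wells reaching their mean plus 3 SD, so readout 1 at least 0; inactive = the rest.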 The list shows a part of the results.
# Target: Voltage-gated inwardly rectifying potassium channel KCNH2 (Homo sapiens) (UniProt Q12809)
# Experiment: hERG protection against dofetilide inhibition, confirmation, cell-based, thallium flux, duplicate retest, dofetilide IC70 (AID 1835)
# Conditions: hERG cell line, FluxOR thallium flux, dofetilide-blocked; at 10 µM; stronger effect = higher value
# Sequence of Voltage-gated inwardly rectifying potassium channel KCNH2 (Homo sapiens) (Q12809 whole entry, looked up): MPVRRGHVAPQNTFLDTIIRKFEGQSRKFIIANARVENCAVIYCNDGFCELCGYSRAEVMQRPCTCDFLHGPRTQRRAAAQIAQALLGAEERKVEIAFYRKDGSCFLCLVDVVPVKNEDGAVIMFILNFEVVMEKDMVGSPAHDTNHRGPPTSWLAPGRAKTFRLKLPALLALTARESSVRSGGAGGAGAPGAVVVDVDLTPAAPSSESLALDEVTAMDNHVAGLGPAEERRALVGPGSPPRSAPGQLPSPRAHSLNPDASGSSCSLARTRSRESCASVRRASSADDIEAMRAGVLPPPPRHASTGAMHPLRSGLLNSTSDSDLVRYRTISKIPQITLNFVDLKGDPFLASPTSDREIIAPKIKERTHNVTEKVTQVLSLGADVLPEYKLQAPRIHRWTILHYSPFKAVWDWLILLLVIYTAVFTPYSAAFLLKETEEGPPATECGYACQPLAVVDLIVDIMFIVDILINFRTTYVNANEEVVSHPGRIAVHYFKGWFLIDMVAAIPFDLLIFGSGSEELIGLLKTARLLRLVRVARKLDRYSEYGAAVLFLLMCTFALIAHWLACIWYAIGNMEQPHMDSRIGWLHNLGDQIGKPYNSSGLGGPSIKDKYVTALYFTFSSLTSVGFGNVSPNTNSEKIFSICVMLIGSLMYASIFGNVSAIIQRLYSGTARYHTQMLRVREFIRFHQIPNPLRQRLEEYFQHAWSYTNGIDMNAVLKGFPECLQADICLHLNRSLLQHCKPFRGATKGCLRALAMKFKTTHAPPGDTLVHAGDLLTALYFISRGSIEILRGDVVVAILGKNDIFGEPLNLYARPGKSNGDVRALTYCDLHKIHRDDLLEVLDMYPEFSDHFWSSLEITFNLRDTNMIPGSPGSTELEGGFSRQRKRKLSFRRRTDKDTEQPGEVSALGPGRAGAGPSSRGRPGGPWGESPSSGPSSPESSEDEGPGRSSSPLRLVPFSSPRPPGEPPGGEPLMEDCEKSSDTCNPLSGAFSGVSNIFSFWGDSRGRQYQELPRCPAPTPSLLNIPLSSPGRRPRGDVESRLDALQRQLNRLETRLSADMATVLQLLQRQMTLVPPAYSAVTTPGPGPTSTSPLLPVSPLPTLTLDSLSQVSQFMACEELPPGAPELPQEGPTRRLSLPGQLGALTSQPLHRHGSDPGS
row,SMILES,"activity increase over dofetilide control, less the hit threshold"
1,CCNC(=S)N/N=C1\C(=O)c2cccc3cccc1c23,9% (active)
2,COc1ccccc1C(=O)NNC(=S)NC(=O)c1sc2ccccc2c1Cl,43% (active)
3,Cc1ccc2c(c1)C1CN(C)CCC1N2C(=S)NC(=O)c1ccc(Br)cc1 (configuration not stated),-26% (inactive)
4,N#CC(=C1SC=CS1)c1nc(-c2ccccc2)cs1,-7% (inactive)
5,CCc1ccc(NC(=S)Nc2cccc(OC)c2)cc1,-26% (inactive)
6,Cc1cc(NC(=O)CSc2ccc(-c3ccc(F)cc3)nn2)no1,-12% (inactive)
7,Cc1cc(Br)c(NC(=O)COC(=O)C2CC2C)c(Br)c1 (configuration not stated),-11% (inactive)
8,CC(Oc1ccc(Br)cc1)c1nc2c3ccccc3nc(=S)n2[nH]1 (configuration not stated),0% (inactive)
9,CCN(C(=S)NC(=O)c1ccccc1Br)C1CCCCC1,80% (active)
10,O=C(NC(=S)NCc1ccc(-c2nc3ccccc3s2)cc1)c1ccco1,-2% (inactive)
11,CCc1ccc(NC(=O)C(=O)NNC(=O)c2cccc(OC)c2)cc1,70% (active)
12,Cn1nc(C(F)(F)F)c(-c2ccc(Br)cc2)c1NC(=O)c1cccnc1,6% (active)
13,COc1cc(CNn2nnnc2N)ccc1OCC(=O)NC(C)(C)C,-15% (inactive)
14,CC(NC(=O)NC1CCCCC1)c1ccc2c(c1)OCO2 (configuration not stated),1% (active)
15,O=C(Nc1cccnc1)c1ccc(COc2ccccc2Br)o1,-3% (inactive)
16,C/C(=N\Nc1cc(N2CCOCC2)ncn1)c1cccc([N+](=O)[O-])c1,-24% (inactive)
17,Cc1cc(C)cc(-n2ncc3c2CCCC3NC(=O)c2csnn2)c1 (configuration not stated),58% (active)
18,COc1cc(C2NC(=O)NC(C)=C2C(=O)OCC2CCCCC2)ccc1O (configuration not stated),-3% (inactive)
19,CC(NC(=S)NC1CCCCC1)c1ccccc1 (configuration not stated),-11% (inactive)
20,COC(=O)C1=C(C)NC2=C(C(=O)CCC2)C1c1ccc(-c2ccsc2C(=O)OC)o1 (configuration not stated),26% (active)
21,CCOc1ccc2nc(/N=C/c3nc(-c4ccc(Br)cc4)oc3O)sc2c1,11% (active)
22,CCOC(=O)c1c(NC(=S)NC)sc2c1CCCC2,42% (active)
23,N#Cc1cc(-c2ccccc2)nnc1Oc1ccccc1,-1% (inactive)
24,N#Cc1c(-c2ccco2)c2c([nH]c1=S)CCCC2,-9% (inactive)
25,O=S(=O)(Nc1nc(-c2sccc2Cl)cs1)c1cc(Cl)ccc1Cl,73% (active)
26,O=S(=O)(NC(=S)NC1CCCCC1)c1ccc(Cl)cc1,10% (active)

row,SMILES,"activity increase over dofetilide control, less the hit threshold"
1,O=C(NC(=S)Nc1ccc(N2CCOCC2)c(Cl)c1)c1sc2ccccc2c1Cl,15% (active)
2,CCCN1C(=O)/C(=C/c2ccc3c(c2)OCO3)NC1=S,-13% (inactive)
3,O=C(NC(=S)N(CCO)Cc1ccccc1)c1cc(Br)ccc1Cl,7% (active)
4,COc1ccc(NC(=O)CC23CC4CC(CC(C4)C2)C3)cn1,-17% (inactive)
5,CCN(CC(=O)NCc1ccc(Cl)cc1)C(=O)CCOc1ccc(C)cc1,-14% (inactive)
6,CC(=O)N1CCCc2cc(S(=O)(=O)NCc3ccc(C)cc3)ccc21,-1% (inactive)
7,O=C(NC(=S)N1CCN(c2ccccc2)CC1)c1ccccc1,16% (active)
8,COc1ccc(NC(=O)C(=O)NNC(=O)c2ccc(Cl)cc2Cl)cc1,59% (active)
9,O=C(NC(=S)NC1CCCc2ccccc21)c1ccco1 (configuration not stated),13% (active)
10,O=C(CSc1nc(N2CCCCC2)nc(N2CCCCC2)n1)c1ccccc1,-16% (inactive)
11,Cc1ccc(C(=O)NNC(=S)NC(=O)c2ccc(Cl)cc2)cc1,-23% (inactive)
12,CN(C)CCCN=C(NO)c1ccc(Cl)cc1Cl,4% (active)
13,Cc1cc(C)c(C(=O)c2ccc(C(=O)N3CCCCC3)cc2)c(C)c1,23% (active)
14,CCC1(C(=O)O)NC(c2cc(OC)ccc2O)C2C(=O)N(Cc3ccccc3)C(=O)C21 (configuration not stated),-18% (inactive)
15,CC(=O)c1cc(N2CCC(C(=O)O)CC2)ccc1[N+](=O)[O-],-22% (inactive)
16,N=c1c2cn[nH]c2nc(SCC(=O)c2ccc(Br)cc2)n1-c1ccc(Br)cc1,-3% (inactive)
17,O=C(Nc1ccccc1)N1CCSc2cc(Cl)ccc21,-1% (inactive)
18,COc1cccc(C(=O)NNC(=O)C(=O)Nc2ccc(C)c(Cl)c2)c1,54% (active)
19,CCN1C(=O)/C(=C/N2CCc3ccccc32)SC1=S,-9% (inactive)
20,COCCCn1c(=S)[nH]c2c(sc3ccccc32)c1=O,-3% (inactive)
21,CC1=CCC[C@@H]2[C@@](C)(CC/C(C)=C/C(=O)O)[C@H](C)CC[C@@]12C,84% (active)
22,S=c1[nH]nc(Cc2ccc(Br)cc2)n1/N=C/c1ccc(Cl)cc1,-5% (inactive)
23,COc1ccc(COC(=O)C2CCN(S(=O)(=O)c3cccs3)CC2)cc1,-27% (inactive)
24,CCOC(=O)C1=NN(C(=O)c2ccccc2)C(O)(c2ccc(C)cc2)C1 (configuration not stated),1% (active)
25,O=C(c1n[nH]c2c1CCCC2)n1ccnc1,-2% (inactive)
26,CCN1CCN(C(=O)c2ccc(Cn3c(=O)[nH]c4cc(OC)c(OC)cc4c3=O)cc2)CC1,-17% (inactive)

row,SMILES,"activity increase over dofetilide control, less the hit threshold"
1,CN(C)c1ccc(C(CNS(=O)(=O)c2ccc([N+](=O)[O-])cc2)N2CCCC2)cc1 (configuration not stated),-24% (inactive)
2,CCn1c2ccccc2c2cc(NC(=O)COc3ccccc3)ccc21,-20% (inactive)
3,COc1cc(NC(=O)CSc2ncnc3sc4c(c23)CCC(C)C4)c(C(=O)O)cc1OC (configuration not stated),94% (active)
4,CC1Oc2ccccc2N(CC(=O)N2CCCCCC2)C1=O (configuration not stated),-19% (inactive)
5,O=C(O)c1ccc(N=NNc2cccc([N+](=O)[O-])c2)cc1,-2% (inactive)
6,S=c1[nH]cnc2scc(-c3ccc(Br)cc3)c12,33% (active)
7,Cc1ccc(NC2=CC(=O)OC(C)C2)cc1 (configuration not stated),-4% (inactive)
8,CCOC(=O)C1=NN(C(=O)c2ccc(C)cc2)C(O)(c2ccc(Cl)cc2)C1 (configuration not stated),100% (active)
9,CC(Oc1ccc(Cl)cc1Cl)C(=O)NC(=S)N1CCc2ccccc21 (configuration not stated),36% (active)
10,CO/N=C(\CCC(=O)O)c1cccs1,-20% (inactive)
11,Cc1ccc(C(C)NC(=O)c2cccs2)cc1C (configuration not stated),-21% (inactive)
12,Oc1c(Cl)cc(Cl)cc1Sc1cc(Cl)cc(Cl)c1O,76% (active)
13,CC(C)CN1C(=O)/C(=C/c2ccco2)NC1=S,-26% (inactive)
14,COc1cc(/C=N/n2cnc3scc(-c4cccs4)c3c2=O)cc(OC)c1OC,-5% (inactive)
15,CN(NC1OC(=O)c2ccccc21)c1ccccc1[N+](=O)[O-] (configuration not stated),-4% (inactive)
16,CCC1(C)Cc2c(sc3[nH]c(=S)n(Cc4ccccc4)c(=O)c23)CO1 (configuration not stated),30% (active)
17,CC/C(=N\NC(=S)Nc1cccc(C)c1)c1ccccc1,-1% (inactive)
18,O=C1CCN(S(=O)(=O)c2ccc(Cl)cc2)CCN1,-25% (inactive)
19,Cc1cc(S(=O)(=O)NCC(C)C)ccc1OCC(=O)NCc1ccccn1,-29% (inactive)
20,CCc1ccc2[nH]c(O)c(N=Nc3nc(-c4ccccc4)cs3)c2c1,-8% (inactive)
21,O=C(NC(=S)Nc1nc2ccccc2s1)c1cccs1,52% (active)
22,CCCCCCc1cc2cc(-c3nnc(-c4ccccc4)o3)c(=O)oc2cc1O,-13% (inactive)
23,CCCCC(=O)Nc1cccc(C(=O)Nc2ccccc2C(=O)O)c1,-3% (inactive)
24,COc1ccc(N2CC(C(=O)OCC(=O)Nc3ccccc3C)CC2=O)cc1 (configuration not stated),-5% (inactive)
25,COC(=O)c1ccc(NC(=S)NC(=O)c2c(-c3ccccc3)noc2C)cc1,-15% (inactive)
26,O=c1[nH]c(=S)[nH]c2c1C(c1ccc(Br)cc1)c1c([nH]c(=S)[nH]c1=O)O2,-17% (inactive)

row,SMILES,"activity increase over dofetilide control, less the hit threshold"
1,CCCCc1c(O)nc(SCC(=O)N2CCOCC2)[nH]c1=O,-10% (inactive)
2,O=C(NC(=S)Nc1ccccc1N1CCCC1)c1ccc([N+](=O)[O-])cc1,4% (active)
3,N#Cc1ccc(OCc2nnc(-c3ccc([N+](=O)[O-])cc3)o2)cc1,-3% (inactive)
4,CCOC(=O)C(=CNc1cccc(C)n1)C(=O)OCC,5% (active)
5,Cc1ccc(C(=O)NC(=S)N2CCN(c3cc(C)ccc3C)CC2)cc1,-3% (inactive)
6,CCC(C)NC(=O)CSc1ncnc2sccc12 (configuration not stated),-7% (inactive)
7,CCOC(=O)C1=C(C)NC(=O)NC1c1cccc(OC)c1OCc1ccccc1Cl (configuration not stated),-11% (inactive)
8,Cc1ccc(-c2nc3ccccc3c(=O)n2O)cc1,14% (active)
9,Oc1c(Br)cc(Br)cc1C=Nc1cccc2ncccc12,-7% (inactive)
10,O=C(CSc1nnc(-c2ccncc2)o1)c1cccc([N+](=O)[O-])c1,-10% (inactive)
11,O=C(NNc1c(F)c(F)cc(F)c1F)c1cc2ccccc2oc1=O,-20% (inactive)
12,CC(C)n1c(=S)[nH]c2scc(-c3cccs3)c2c1=O,79% (active)
13,C=CCn1c(SCC(N)=O)nc2scc(-c3ccc(C)o3)c2c1=O,-19% (inactive)
14,O=C(O)CCCNC(=O)c1nn(Cc2ccccc2)c(=O)c2ccccc12,3% (active)
15,CC(=O)OCC1O[C@@H](O[C@@H]2C[C@H]3C(C)(C)[C@H](OC(C)=O)CC[C@]3(C)[C@H]3CC[C@]45C[C@]4(CC[C@H]5[C@@H](C)C[C@@H](O)[C@H](O)C(C)(C)O)[C@@]32C)[C@H](O)[C@@H](O)[C@@H]1O (some centres not stated),12% (active)
16,COC(=O)c1sc(NC(=S)NC(=O)c2ccc(C)cc2)nc1C,-3% (inactive)
17,Cc1ccc2cc(CN(CCCN(C)C)C(=S)NCc3ccccc3)c(=O)[nH]c2c1C,-19% (inactive)
18,Cn1sc(NC(=O)c2cccc(Cl)c2)nc1=O,-1% (inactive)
19,CC(=O)Nc1ccc(NC(=O)CSc2ncc(C(=O)Nc3ccc(Cl)cc3)c(=O)n2C)cc1,-4% (inactive)
20,CCC[C@H]1COCCS(=O)(=O)N1Cc1ccc(Br)cc1,-4% (inactive)
21,c1cnc2c(Oc3ncnc4sccc34)cccc2c1,-11% (inactive)
22,Cc1ccc(-n2c(=S)[nH]c3sc4c(c3c2=O)CCC4)cc1,-1% (inactive)
23,C/C(=N\NC(=O)c1ccc(Cl)cc1)c1ccc(Br)s1,-11% (inactive)
24,O=C(NNc1nc2c(F)cccc2s1)c1cc(=O)c2ccccc2o1,6% (active)
